# Results published in the supplement of paper PMC9433436.
# ± gives the standard deviation of the averaged measurements. In all, about 4,100 sequences were measured (“relative kcat/Km (krel) vs genomic leader AAAGAU”: median about 1.7, highest 2% from about 6.5 on). The list comes from a sample in which the highest values are over-represented; it also holds similar and randomly drawn sequences.
# Biological target: T1, E. coli RNase P holoenzyme (M1 P RNA + rnpA protein) (UniProt P0A7Y8)
# T1 sequence: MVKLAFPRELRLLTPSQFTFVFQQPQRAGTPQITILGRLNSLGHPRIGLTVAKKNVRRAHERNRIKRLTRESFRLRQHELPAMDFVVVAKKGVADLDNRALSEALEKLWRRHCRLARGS
# Experiment: relative kcat/Km (krel) vs genomic leader AAAGAU (relative (reference leader = 1)); higher = faster RNase P cleavage
# Procedure, shortened: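 Relative kcat/Km (krel) values came from internal competition kinetics on sequencing read ratios, normalised to the genomic leader and averaged over two technical replicates. A precursor tRNA-Met pool with randomized leader positions −6 to −1 was cleaved by E. coli RNase P holoenzyme (P RNA plus C5 protein) under multiple-turnover conditions at 37 °C. The buffer held 50 mM Tris-HCl pH 8, 100 mM NaCl and 17.5 mM MgCl2, and unreacted precursor was gel-purified at ~5–30% conversion, made into cDNA libraries and Illumina-sequenced.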
# [1] = fraction of substrate reacted: ~9-10% (9.79% repeat 1, 9.1% repeat 2)
# [2] = fraction of substrate reacted: ~13-16% (15.68% repeat 1, 13.17% repeat 2)
# [3] = fraction of substrate reacted: ~26-29% (28.66% repeat 1, 26.4% repeat 2)
sequence,measurement,setting,value
TACACA,relative kcat/Km,[1],3.05 ± 1.1
same,relative kcat/Km,[2],3.7 ± 0.067
same,relative kcat/Km,[3],5.53 ± 2.6
GGTTCA,relative kcat/Km,[1],1.01 ± 0.77
same,relative kcat/Km,[2],0.431 ± 0.36
same,relative kcat/Km,[3],1.26 ± 0.44
GGCGAT,relative kcat/Km,[1],1.24 ± 0.38
same,relative kcat/Km,[2],1.52 ± 0.5
same,relative kcat/Km,[3],2.32 ± 0.83
AGCACC,relative kcat/Km,[1],2.38 ± 0.45
same,relative kcat/Km,[2],2.12 ± 1.5
same,relative kcat/Km,[3],3.05 ± 1.8
CGACCC,relative kcat/Km,[2],0.175 ± 0.13
same,relative kcat/Km,[3],1.47 ± 0.038
CTAGAT,relative kcat/Km,[2],1.15 ± 0.17
same,relative kcat/Km,[3],1.83 ± 0.17
TCTACA,relative kcat/Km,[1],1.43 ± 0.68
same,relative kcat/Km,[2],1.87 ± 0.44
same,relative kcat/Km,[3],2.46 ± 1.1
CTCTTA,relative kcat/Km,[1],2.98 ± 0.098
same,relative kcat/Km,[2],4.69 ± 1.5
same,relative kcat/Km,[3],6.21 ± 2.8
CAGATT,relative kcat/Km,[1],1.72 ± 0.68
same,relative kcat/Km,[2],2 ± 0.1
same,relative kcat/Km,[3],2.79 ± 0.81
TTCTAA,relative kcat/Km,[1],5.69 ± 2.2
same,relative kcat/Km,[2],7.17 ± 1.2
same,relative kcat/Km,[3],10.6 ± 4.1
TTCAGG,relative kcat/Km,[1],1.31 ± 0.71
same,relative kcat/Km,[2],1.12 ± 0.87
same,relative kcat/Km,[3],2.76 ± 0.9
TAAGGC,relative kcat/Km,[1],1.46 ± 0.72
same,relative kcat/Km,[3],2.44 ± 2.2
ATTTAC,relative kcat/Km,[1],4.31 ± 1.7
same,relative kcat/Km,[2],4.75 ± 0.58
same,relative kcat/Km,[3],6.43 ± 2.2
TTATAC,relative kcat/Km,[1],4.34 ± 1.3
same,relative kcat/Km,[2],5.2 ± 0.6
same,relative kcat/Km,[3],7.47 ± 2.9
ACAGAG,relative kcat/Km,[2],0.878 ± 0.38
same,relative kcat/Km,[3],1.94 ± 0.09
GTCAGC,relative kcat/Km,[1],4.18 ± 1.7
same,relative kcat/Km,[2],5.29 ± 0.92
same,relative kcat/Km,[3],7.22 ± 2.9
TTCGAG,relative kcat/Km,[2],1.96 ± 0.07
same,relative kcat/Km,[3],4.8 ± 1
GTGTCT,relative kcat/Km,[1],0.45 ± 0.21
same,relative kcat/Km,[2],1.24 ± 0.15
same,relative kcat/Km,[3],1.44 ± 0.22
GACCGA,relative kcat/Km,[1],3.3 ± 0.89
same,relative kcat/Km,[2],4.27 ± 2.1
same,relative kcat/Km,[3],6.73 ± 2.8
CCTCCC,relative kcat/Km,[1],0.874 ± 0.5
same,relative kcat/Km,[2],1.06 ± 0.17
same,relative kcat/Km,[3],1.57 ± 0.17
GATCGA,relative kcat/Km,[1],2.37 ± 0.82
same,relative kcat/Km,[2],2.79 ± 1.2
same,relative kcat/Km,[3],4.26 ± 1.2
CCCGAG,relative kcat/Km,[1],1.48 ± 0.82
same,relative kcat/Km,[2],0.888 ± 0.25
same,relative kcat/Km,[3],3.16 ± 0.072
TTTTGG,relative kcat/Km,[1],0.508 ± 0.012
same,relative kcat/Km,[3],0.844 ± 0.31
TTGCCT,relative kcat/Km,[1],1.95 ± 0.52
same,relative kcat/Km,[2],1.33 ± 0.068
same,relative kcat/Km,[3],2.09 ± 0.58
GGAGCC,relative kcat/Km,[1],1.22 ± 0.046
same,relative kcat/Km,[2],0.902 ± 0.094
same,relative kcat/Km,[3],1.3 ± 0.38
TTCTAT,relative kcat/Km,[1],5.38 ± 0.96
same,relative kcat/Km,[2],7.59 ± 1.6
same,relative kcat/Km,[3],10.5 ± 4.7
CACTCT,relative kcat/Km,[1],3.97 ± 1.4
same,relative kcat/Km,[2],4.52 ± 0.75
same,relative kcat/Km,[3],6.37 ± 2.3
CACCTG,relative kcat/Km,[3],0.873 ± 0.43
GGATAT,relative kcat/Km,[1],1.83 ± 0.13
same,relative kcat/Km,[2],2.63 ± 0.49
same,relative kcat/Km,[3],3.4 ± 1.9
CCAGTC,relative kcat/Km,[1],2.41 ± 0.63
same,relative kcat/Km,[2],1.32 ± 0.76
same,relative kcat/Km,[3],1.52 ± 0.37
TTGCTA,relative kcat/Km,[1],2.11 ± 1.3
same,relative kcat/Km,[2],1.43 ± 0.11
same,relative kcat/Km,[3],2.24 ± 0.7
TTCGAA,relative kcat/Km,[1],5.32 ± 1.2
same,relative kcat/Km,[2],7.22 ± 2.3
same,relative kcat/Km,[3],10.3 ± 4.3
CACTTC,relative kcat/Km,[1],2.93 ± 0.5
same,relative kcat/Km,[2],3.69 ± 0.85
same,relative kcat/Km,[3],5.44 ± 2.2
CACGGT,relative kcat/Km,[3],1.7 ± 0.39
TATCAT,relative kcat/Km,[1],4.22 ± 1.9
same,relative kcat/Km,[2],5.02 ± 0.57
same,relative kcat/Km,[3],7.37 ± 3.5
ACAACT,relative kcat/Km,[3],1.07 ± 0.15
TAACCG,relative kcat/Km,[3],0.9 ± 0.51
GTATTT,relative kcat/Km,[1],3.06 ± 2
same,relative kcat/Km,[2],3.71 ± 0.4
same,relative kcat/Km,[3],5.37 ± 1.9
ATGTCT,relative kcat/Km,[1],1.82 ± 0.38
same,relative kcat/Km,[2],2.3 ± 0.33
same,relative kcat/Km,[3],2.43 ± 1
TCGCAA,relative kcat/Km,[1],2.14 ± 1.8
same,relative kcat/Km,[2],2.55 ± 0.15
same,relative kcat/Km,[3],3.22 ± 0.85
TGACAA,relative kcat/Km,[1],3.11 ± 2.1
same,relative kcat/Km,[2],3.72 ± 0.47
same,relative kcat/Km,[3],4.23 ± 1.4
ATCTAA,relative kcat/Km,[1],4.39 ± 1.5
same,relative kcat/Km,[2],5.55 ± 1.1
same,relative kcat/Km,[3],8.58 ± 3.4
TGTATG,relative kcat/Km,[3],1.93 ± 0.25
TACGTA,relative kcat/Km,[1],2.14 ± 0.53
same,relative kcat/Km,[2],2.47 ± 0.38
same,relative kcat/Km,[3],3.67 ± 1.2
CCCCGA,relative kcat/Km,[1],3.63 ± 1.8
same,relative kcat/Km,[2],4.05 ± 0.29
same,relative kcat/Km,[3],4.96 ± 1.9
TGCAAA,relative kcat/Km,[1],0.962 ± 0.78
same,relative kcat/Km,[2],1.86 ± 0.54
same,relative kcat/Km,[3],2.7 ± 1.3
ACCCCC,relative kcat/Km,[1],2.28 ± 0.72
same,relative kcat/Km,[2],1.22 ± 0.62
same,relative kcat/Km,[3],3.15 ± 1.3
AAACGA,relative kcat/Km,[1],2.12 ± 0.92
same,relative kcat/Km,[2],1.89 ± 0.67
same,relative kcat/Km,[3],2.21 ± 0.41
GTCCTT,relative kcat/Km,[1],3.67 ± 1
same,relative kcat/Km,[2],4.82 ± 0.56
same,relative kcat/Km,[3],7.02 ± 2.8
CTGTTA,relative kcat/Km,[1],2.76 ± 1.4
same,relative kcat/Km,[2],1.44 ± 1.1
same,relative kcat/Km,[3],2.19 ± 0.06
CACAGA,relative kcat/Km,[1],3.95 ± 0.46
same,relative kcat/Km,[2],4.77 ± 2
same,relative kcat/Km,[3],7.2 ± 2.4
TGAGAC,relative kcat/Km,[1],2.71 ± 1.3
same,relative kcat/Km,[2],2.56 ± 0.093
same,relative kcat/Km,[3],4.48 ± 1.3
CTCGAA,relative kcat/Km,[1],4.31 ± 0.54
same,relative kcat/Km,[2],6.4 ± 1.7
same,relative kcat/Km,[3],8.12 ± 3.5
TTGCGG,relative kcat/Km,[1],0.933 ± 0.76
same,relative kcat/Km,[2],0.256 ± 0.11
same,relative kcat/Km,[3],1.14 ± 0.22
GAAACG,relative kcat/Km,[3],0.784 ± 0.096
GACGAA,relative kcat/Km,[1],3.75 ± 1.5
same,relative kcat/Km,[2],6.07 ± 1.1
same,relative kcat/Km,[3],8.11 ± 2.6
TTGTAC,relative kcat/Km,[1],3.78 ± 0.42
same,relative kcat/Km,[2],4.71 ± 1.3
same,relative kcat/Km,[3],7.05 ± 2.9
CAGTAC,relative kcat/Km,[1],3.68 ± 1.6
same,relative kcat/Km,[2],4.92 ± 0.95
same,relative kcat/Km,[3],6.37 ± 2.2
CCGTAT,relative kcat/Km,[1],3.19 ± 0.25
same,relative kcat/Km,[2],4.32 ± 0.66
same,relative kcat/Km,[3],5.94 ± 2.6
CACCAC,relative kcat/Km,[1],3.5 ± 0.91
same,relative kcat/Km,[2],3.81 ± 1.5
same,relative kcat/Km,[3],5.55 ± 2.2
TGCAAC,relative kcat/Km,[1],1.87 ± 0.58
same,relative kcat/Km,[2],1.45 ± 0.22
same,relative kcat/Km,[3],2.22 ± 0.84
ATTACC,relative kcat/Km,[1],1.64 ± 0.48
same,relative kcat/Km,[2],1.65 ± 0.26
same,relative kcat/Km,[3],2.21 ± 0.71
TTCTTA,relative kcat/Km,[1],4.55 ± 1.2
same,relative kcat/Km,[2],5.9 ± 0.59
same,relative kcat/Km,[3],7.98 ± 3.2
CTCGCA,relative kcat/Km,[1],4.01 ± 1.4
same,relative kcat/Km,[2],4.94 ± 0.48
same,relative kcat/Km,[3],6.71 ± 2.1
CTACGT,relative kcat/Km,[1],0.396 ± 0.012
same,relative kcat/Km,[2],0.978 ± 0.12
same,relative kcat/Km,[3],1.13 ± 1.1
TTCTGA,relative kcat/Km,[1],4.7 ± 2.6
same,relative kcat/Km,[2],5.18 ± 0.91
same,relative kcat/Km,[3],7.63 ± 2.7
TGAATC,relative kcat/Km,[1],1.86 ± 0.16
same,relative kcat/Km,[2],1.84 ± 0.4
same,relative kcat/Km,[3],2.53 ± 0.78
CGCATG,relative kcat/Km,[3],1.43 ± 0.34
CGCCGT,relative kcat/Km,[1],0.516 ± 0.5
same,relative kcat/Km,[3],1.06 ± 0.75
CTCCCT,relative kcat/Km,[1],3 ± 0.57
same,relative kcat/Km,[2],3.57 ± 0.86
same,relative kcat/Km,[3],4.86 ± 2.1
GGTTAT,relative kcat/Km,[1],0.926 ± 0.33
same,relative kcat/Km,[2],1.69 ± 0.19
same,relative kcat/Km,[3],2.83 ± 1.2
GCCTAG,relative kcat/Km,[1],2.58 ± 1.6
same,relative kcat/Km,[2],1.57 ± 0.49
same,relative kcat/Km,[3],3.67 ± 1.2
TGGAAA,relative kcat/Km,[1],1.63 ± 1.1
same,relative kcat/Km,[2],0.838 ± 0.78
same,relative kcat/Km,[3],1.61 ± 0.29
AATGCC,relative kcat/Km,[1],2.38 ± 1.7
same,relative kcat/Km,[2],1.43 ± 0.1
same,relative kcat/Km,[3],1.48 ± 0.22
GGGGCC,relative kcat/Km,[1],0.798 ± 0.048
same,relative kcat/Km,[2],0.576 ± 0.47
same,relative kcat/Km,[3],0.579 ± 0.14
GTTTAA,relative kcat/Km,[1],3.62 ± 0.62
same,relative kcat/Km,[2],4.49 ± 0.5
same,relative kcat/Km,[3],6.31 ± 3
TCATAT,relative kcat/Km,[1],4.21 ± 1.4
same,relative kcat/Km,[2],5.49 ± 1
same,relative kcat/Km,[3],8.18 ± 3.4
TATGCC,relative kcat/Km,[1],2.71 ± 0.41
same,relative kcat/Km,[2],1.72 ± 0.22
same,relative kcat/Km,[3],2.97 ± 1.5
GGACGG,relative kcat/Km,[3],0.782 ± 0.17
CCAGCA,relative kcat/Km,[1],1.37 ± 0.54
same,relative kcat/Km,[2],0.452 ± 0.45
same,relative kcat/Km,[3],0.927 ± 0.46
GACGCG,relative kcat/Km,[2],0.59 ± 0.14
same,relative kcat/Km,[3],2.38 ± 0.093
CACCTA,relative kcat/Km,[1],2.32 ± 0.25
same,relative kcat/Km,[2],2.44 ± 0.4
same,relative kcat/Km,[3],3.68 ± 1.3
ACACCT,relative kcat/Km,[1],2.6 ± 1.3
same,relative kcat/Km,[2],1.66 ± 0.33
same,relative kcat/Km,[3],2.53 ± 1.6
